From PubChem BioAssay (EPA / NIEHS)
“And” between values parts separate entries of the source, which are not always exact repeats. Identical values can stand only once. Results filed as inconclusive are left out. Where a structure was tested more than once in an assay, its records may differ in their call. The source made the active and inactive calls. How the source made its calls, unless noted: active means hit-call score of the fitted dose curve at least 0.9, where 1 is the maximum; inconclusive means response in the unintended direction; inactive means score below 0.9.

Key:
[1] = read-out: xenobiotic metabolism (CYP1A1), CYP1A1 (gene 1543); experiment: CLD_CYP1A1_6hr: CellzDirect (CLD) Gene Expression Assay for xenobiotic metabolism (CYP1A1) at 6 hours (AID 2283661);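 on AC50: potency for transcript induction above DMSO vehicle baseline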
Procedure, shortened: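 Read-out 6 h post-dose: qNPA chemiluminescent quantitation of transcript induction against 0.2% DMSO. Cells were cultured primary human hepatocytes from two separate donor preparations; phase-contrast morphology annotated apparent cytotoxicity.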

[2] = Tanguay_ZF_120hpf_TR_legacy: (Legacy) Oregon State University Tanguay Lab 120 Hour Post-fertilization zebrafish Assay for Touch Response (AID 2283667)
Procedure, shortened: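 Binary touch-response endpoint in larvae at 120 hpf after static waterborne exposure from embryo stage (28°C, 0.64% DMSO vehicle, 5 uM trimethyltin chloride as positive control); embryos dead at 24 or 120 hpf excluded; fitted as gain versus DMSO.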

[3] = read-out: glucuronosyltransferase (UGT1A1), UGT1A1 (gene 54658); experiment: CLD_UGT1A1_6hr: CellzDirect (CLD) Gene Expression Assay for glucuronosyltransferase (UGT1A1) at 6 hours (AID 2283672)
Procedure, shortened: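 UGT1A1 mRNA induction, read by quantitative nuclease protection assay, 6 h after dosing primary human hepatocytes (two donors, 0.2% DMSO vehicle). Gain of signal fitted relative to vehicle.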

[4] = read-out: xenobiotic metabolism (CYP1A1), CYP1A1 (gene 1543); experiment: CLD_CYP1A1_24hr: CellzDirect (CLD) Gene Expression Assay for xenobiotic metabolism (CYP1A1) at 24 hours (AID 2283673);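 further: CYP1A1 mRNA level by quantitative nuclease protection with chemiluminescence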
Procedure, shortened: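 Transcript levels were read at 24 h by qNPA chemiluminescence in human liver primary cells. Cells got daily fresh dosing at multiple concentrations (vehicle 0.2% DMSO). Induction fitted upward against DMSO; phase-contrast cytotoxicity annotated.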

[5] = read-out: ABC Transporter (ABCB11), ABCB11 (gene 8647); experiment: CLD_ABCB11_6hr: CellzDirect (CLD) Gene Expression Assay for ABC Transporter (ABCB11) at 6 hours (AID 2283675);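 further: hits raise ABCB11 mRNA level so AC50 marks induction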
Procedure, shortened: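 Read-out was ABCB11 mRNA gain of signal by quantitative nuclease protection assay, relative to 0.2% DMSO vehicle, 6 h post-dose. Cells were primary human hepatocytes from two donors, treated across multiple concentrations; phase-contrast cytotoxicity noted yes/no.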

[6] = CCTE_Padilla_ZF_144hpf_TERATOSCORE: (Legacy) CCTE's 144 Hour Post-fertilization zebrafish Assay Teratoscore, Padilla Lab (AID 2283679; active means hit-call score of the fitted dose curve at least 0.9, where 1 is the maximum; inactive means score below 0.9;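 on AC50: zebrafish embryos with chorions exposed by immersion from 6-8 hpf to 5 dpf with daily renewal; teratogenicity score from eye scoring of death hatching and malformations at 144 hpf; higher score means more developmental defects relative to DMSO baseline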)
Procedure, shortened: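 Larvae scored by eye at 144 hpf for death, hatching and malformations after a day in clean Hanks'. Before that, daily-renewed exposure at 80 uM (0.4% DMSO, 26C) from roughly 6-8 hpf through 5 dpf, 4 embryos per chemical.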

[7] = read-out: xenobiotic metabolism (CYP1A2), CYP1A2 (gene 1544); experiment: CLD_CYP1A2_24hr: CellzDirect (CLD) Gene Expression Assay for xenobiotic metabolism (CYP1A2) at 24 hours (AID 2283683)
Procedure, shortened: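 CYP1A2 mRNA induction measured by quantitative nuclease protection (chemiluminescent) in human primary hepatocytes 24 h after multi-concentration chemical dosing with daily fresh solutions. DMSO (0.2%) baseline; positive-direction fitting; morphology-based cytotoxicity noted.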

[8] = read-out: ABC Transporter (ABCB1), ABCB1 (gene 5243); experiment: CLD_ABCB1_24hr: CellzDirect (CLD) Gene Expression Assay for ABC Transporter (ABCB1) at 24 hours (AID 2283684)
Procedure, shortened: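 ABCB1 mRNA induction versus 0.2% DMSO vehicle was read by qNPA chemiluminescence at 24 h. Cultured human hepatocytes from two donor preparations received daily fresh dosing, and phase-contrast cytotoxicity calls were annotated alongside the data.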

[9] = read-out: Cytochrome P450 2B6 (Homo sapiens) (UniProt P20813); experiment: CLD_CYP2B6_24hr: CellzDirect (CLD) Gene Expression Assay for xenobiotic metabolism (CYP2B6) at 24 hours (AID 2283686)
Procedure, shortened: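 qNPA chemiluminescent measurement of mRNA at 24 hours in human primary hepatocyte cultures from two donor preparations, with daily fresh dosing and 0.2% DMSO vehicle as baseline. Morphology-based cytotoxicity flagged yes/no.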

[10] = read-out: Cytochrome P450 2C19 (Homo sapiens) (UniProt P33261); experiment: CLD_CYP2C19_24hr: CellzDirect (CLD) Gene Expression Assay for xenobiotic metabolism (CYP2C19) at 24 hours (AID 2283687);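 further: activity means mRNA induction above DMSO vehicle baseline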
Procedure, shortened: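 CYP2C19 mRNA was quantified by qNPA chemiluminescence after 24 h of daily dosing of cultured human primary hepatocytes from two donors; vehicle was 0.2% DMSO, and increases over DMSO baseline were fitted.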

[11] = read-out: Cytochrome P450 2C9 (Homo sapiens) (UniProt P11712); experiment: CLD_CYP2C9_24hr: CellzDirect (CLD) Gene Expression Assay for xenobiotic metabolism (CYP2C9) at 24 hours (AID 2283688)
Procedure, shortened: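 Induction of CYP2C9 mRNA was quantified by quantitative nuclease protection assay (chemiluminescence), gain of signal versus 0.2% DMSO vehicle, 24 h after dosing. Human primary hepatocytes (two donors) received fresh chemical daily at multiple concentrations; morphology-based cytotoxicity flagged yes/no.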

[12] = read-out: Cytochrome P450 3A4 (Homo sapiens) (UniProt P08684); experiment: CLD_CYP3A4_24hr: CellzDirect (CLD) Gene Expression Assay for xenobiotic metabolism (CYP3A4) at 24 hours (AID 2283689)
Procedure, shortened: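 CYP3A4 mRNA induction read by quantitative nuclease protection (chemiluminescence) 24 hr after dosing. Cultured human hepatocytes (two donor preparations) treated daily, vehicle 0.2% DMSO; phase-contrast morphology annotates cytotoxicity.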

[13] = tested on: Thyroperoxidase (TPO), gene 54314; experiment: CCTE_Simmons_AUR_rTPO: CCTE's Amplex UltraRed Assay for Thyroperoxidase (TPO) Inhibition, Simmons Lab (AID 2283662);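 on AC50: potency for loss of signal meaning inhibition of peroxidase activity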
Procedure, shortened: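 Rat thyroid microsomes (5 ug protein) were incubated with test compound (8 concentrations, 5 nM–87.5 uM final, 0.5% DMSO), 25 uM Amplex UltraRed and 300 uM H2O2 in 200 mM phosphate buffer for 30 min at 37C in the dark; fluorescence read at 544/590 nm.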

[14] = read-out: xenobiotic metabolism (CYP1A2), CYP1A2 (gene 1544); experiment: CLD_CYP1A2_6hr: CellzDirect (CLD) Gene Expression Assay for xenobiotic metabolism (CYP1A2) at 6 hours (AID 2283663);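 on AC50: potency is for induction meaning a rise in mRNA above DMSO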
Procedure, shortened: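 mRNA levels quantified by quantitative nuclease protection assay with chemiluminescence, 6 h after dosing human primary hepatocyte cultures (two donors) across several concentrations, vehicle 0.2% DMSO. Induction fitted upward versus DMSO; phase-contrast cytotoxicity annotated.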

[15] = CLD_ACTIN_6hr: CellzDirect (CLD) Gene Expression Assay for Baseline Control (Actin) at 6 hours (AID 2283676);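 further: active means increased actin mRNA relative to DMSO vehicle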
Procedure, shortened: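 Baseline actin transcript level measured by qNPA (S1 nuclease protection, chemiluminescence) in human hepatocyte cultures 6 h after chemical exposure; 0.2% DMSO vehicle as reference, cytotoxicity noted from morphology.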

[16] = read-out: organic anion transporter (SLCO1B1), SLCO1B1 (gene 10599); experiment: CLD_SLCO1B1_24hr: CellzDirect (CLD) Gene Expression Assay for organic anion transporter (SLCO1B1) at 24 hours (AID 2283690)
Procedure, shortened: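 SLCO1B1 mRNA induction read at 24 h by quantitative nuclease protection assay (chemiluminescence), analyzed against DMSO baseline. Human hepatocyte cultures from separate donors received fresh dosing solutions daily; vehicle 0.2% DMSO; cytotoxicity flagged by phase-contrast morphology.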

[17] = read-out: HMG-CoA synthase (HMGCS2), HMGCS2 (gene 3158); experiment: CLD_HMGCS2_6hr: CellzDirect (CLD) Gene Expression Assay for HMG-CoA synthase (HMGCS2) at 6 hours (AID 2283682);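 further: actives raise HMGCS2 transcript above the 0.2% DMSO vehicle baseline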
Procedure, shortened: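 HMGCS2 transcript induction read by quantitative nuclease protection with chemiluminescence, 6 h after dosing of primary human hepatocytes. Baseline was 0.2% DMSO vehicle; phase-contrast morphology gave a yes/no cytotoxicity annotation.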

[18] = read-out: Cytochrome P450 (CYP24A1_1), CYP24A1 (gene 1591); experiment: LTEA_HepaRG_CYP24A1_1: Life Technologies and Expression Analysis (LTEA) Assay for Cytochrome P450 (CYP24A1_1) using HepaRG (AID 2283671; active means hit-call score of the fitted dose curve at least 0.9, where 1 is the maximum; inactive means score below 0.9); conditions: mRNA level, 48 h; actives raise or lower the signal
Procedure, shortened: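 Differentiated human HepaRG cells were exposed in duplicate for 48 h in serum-free induction medium to eight concentrations (top 100 uM, half-log steps, 0.5% DMSO). CYP24A1 mRNA was quantified by TaqMan qRT-PCR, normalized to ACTB, GAPDH and POLR2A, and fitted bidirectionally versus DMSO.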

[19] = read-out: Cytochrome P450 2B6 (Homo sapiens) (UniProt P20813); experiment: CLD_CYP2B6_6hr: CellzDirect (CLD) Gene Expression Assay for xenobiotic metabolism (CYP2B6) at 6 hours (AID 2283677);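 further: actives raise CYP2B6 transcript above DMSO baseline so AC50 marks an inducer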
Procedure, shortened: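 CYP2B6 transcript levels, read by chemiluminescent qNPA, were fitted for increase versus DMSO baseline; cultured human liver hepatocytes from two donor preparations were harvested 6 h after exposure to test chemicals at multiple concentrations.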

[20] = read-out: Cytochrome P450 2C19 (Homo sapiens) (UniProt P33261); experiment: CLD_CYP2C19_6hr: CellzDirect (CLD) Gene Expression Assay for xenobiotic metabolism (CYP2C19) at 6 hours (AID 2283678)
Procedure, shortened: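 CYP2C19 transcript induction was quantified by quantitative nuclease protection assay with chemiluminescent read-out, 6 h after dosing. Cells were primary human hepatocytes from two donor preparations, given fresh dosing solutions daily in 0.2% DMSO vehicle. Activity was relative to DMSO.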

Measured: AC50

Cytochrome P450 2C19 (Homo sapiens), sequence (P33261 whole entry, looked up): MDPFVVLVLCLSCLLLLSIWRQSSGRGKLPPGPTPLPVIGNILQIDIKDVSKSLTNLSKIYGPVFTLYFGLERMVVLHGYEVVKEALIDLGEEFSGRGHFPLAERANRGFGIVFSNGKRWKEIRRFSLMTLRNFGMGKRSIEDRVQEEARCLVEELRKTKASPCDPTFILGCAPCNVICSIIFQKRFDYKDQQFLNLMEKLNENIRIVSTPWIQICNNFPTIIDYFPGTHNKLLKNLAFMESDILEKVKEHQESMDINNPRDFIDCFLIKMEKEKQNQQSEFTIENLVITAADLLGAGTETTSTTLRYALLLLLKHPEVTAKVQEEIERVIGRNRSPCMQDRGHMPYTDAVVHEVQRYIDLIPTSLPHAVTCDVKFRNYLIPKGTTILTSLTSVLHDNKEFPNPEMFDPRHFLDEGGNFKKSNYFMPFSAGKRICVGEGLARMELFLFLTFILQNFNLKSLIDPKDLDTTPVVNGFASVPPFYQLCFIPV
Cytochrome P450 3A4 (Homo sapiens), sequence (P08684 whole entry, looked up): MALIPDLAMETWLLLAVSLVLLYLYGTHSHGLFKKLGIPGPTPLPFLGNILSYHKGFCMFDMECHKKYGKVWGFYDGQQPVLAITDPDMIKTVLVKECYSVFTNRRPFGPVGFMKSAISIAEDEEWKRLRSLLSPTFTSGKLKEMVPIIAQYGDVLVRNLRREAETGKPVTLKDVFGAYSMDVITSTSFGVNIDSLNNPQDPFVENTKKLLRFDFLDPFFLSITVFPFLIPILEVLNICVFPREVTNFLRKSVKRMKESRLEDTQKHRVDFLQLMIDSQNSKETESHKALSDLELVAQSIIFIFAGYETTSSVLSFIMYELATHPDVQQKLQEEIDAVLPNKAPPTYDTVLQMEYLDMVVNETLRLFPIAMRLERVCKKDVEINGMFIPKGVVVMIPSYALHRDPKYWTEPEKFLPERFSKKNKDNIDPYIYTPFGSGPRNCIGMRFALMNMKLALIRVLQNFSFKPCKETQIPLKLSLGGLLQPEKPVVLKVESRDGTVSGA

CCCCNC(=O)OCC#CI
active: [1] 0.851 µM | [6] 0.664 µM
inactive: [1] | [2] | [3] | [4] | [5] | [7] | [8] | [9] | [10] | [11] | [12]

CC1=C(C(=O)Nc2ccccc2)SCCO1
inactive: [2] | [3] | [11]
active: [1] 11.1 µM | [13] 5.33 µM | [4] 20 µM | [6] 6.4 µM | [7] 15.1 µM | [9] 6 µM | [12] 6.76 µM

CCNc1nc(Cl)nc(NCC)n1
inactive: [14] | [2] | [3] | [15] | [6] | [8] | [11] | [16]
active: [1] 4.72 µM | [4] 5.56 µM | [7] 5.26 µM | [9] 9.74 µM

C=CCC1=C(C)C(OC(=O)C2C(C=C(C)C)C2(C)C)CC1=O (centres undefined)
active: [13] 33.6 µM | [6] 1.54 µM and 8.75 µM
inactive: [1] | [2] | [3] | [4] | [15] | [17] | [7] | [8] | [9] | [16]

CCCCC(CC)COC(=O)c1ccccc1C(=O)OCC(CC)CCCC (centres undefined)
not listed: [12] | [13] | [15] | [16] | [18] | [19] | [20]
inactive: all other assays above

CCCC1COC(Cn2cncn2)(c2ccc(Cl)cc2Cl)O1 (centres undefined)
active: [1] 6.32 µM | [14] 3.01 µM | [2] 9.51 µM | [4] 6.46 µM | [6] 26.5 µM | [7] 2.13 µM | [9] 0.668 µM | [12] 1.59 µM
inactive: [13] | [3] | [15] | [17] | [8]

C=CC1(C)OC(=O)N(c2cc(Cl)cc(Cl)c2)C1=O (centres undefined)
active: [1] 1.47 µM | [4] 0.317 µM | [19] 8.32 µM | [6] 145 µM | [7] 2.47 µM | [9] 7.15 µM
not listed: [5] | [13] | [14] | [17] | [20]
inactive: all other assays above

COc1nc(C)nc(NC(=O)NS(=O)(=O)c2ccccc2Cl)n1
active: [1] 0.00131 µM
inactive: [1] | [3] | [4] | [5] | [15] | [20] | [6] | [17] | [7] | [8] | [9] | [10] | [11] | [12] | [16]

COP(N)(=O)SC (centres undefined)
active: [13] 30.6 µM
not listed: [2] | [3] | [7] | [9] | [12] | [14] | [18] | [19]
inactive: all other assays above

CCOP(=S)(OCC)SCn1c(=O)oc2cc(Cl)ccc21
inactive: [2] | [3] | [5] | [20] | [17] | [12]
active: [1] 0.36 µM | [13] 2.18 µM | [4] 5.28 µM | [19] 1.61 µM | [6] 13.5 µM | [7] 3.97 µM | [9] 3.97 µM

CCCCOC(=O)c1ccccc1C(=O)OCCCC
inactive: [2] | [3] | [4] | [5] | [15] | [19] | [20] | [17] | [8] | [9] | [11] | [12]
active: [1] 3.36 µM and 5.18 µM | [4] 4.22 µM | [6] 1.83 µM | [7] 4.9 µM and 20 µM | [9] 5.33 µM

CNC(=S)S
inactive: [1] | [2] | [3] | [4] | [5] | [20] | [17] | [7] | [8]
active: [13] 22 µM and 23 µM

Cc1c(F)c(F)c(COC(=O)C2C(/C=C(\Cl)C(F)(F)F)C2(C)C)c(F)c1F (centres undefined)
active: [2] 3.23 µM | [6] 0.00676 µM | [9] 20 µM | [12] 5.74 µM
inactive: [1] | [14] | [3] | [4] | [5] | [15] | [7] | [8] | [16]
